# B1: GBRAPL2_0_7218 (protein)
# chain: MEELVEKARKLSVEEAAELFVEKVRELVESGKATDEELEALVEAAAEVLEEKIKKNKNEKDLDIAAEAADRIREILAKKDPRLAAFADSEIGAGIMEAAS
# B2: GBRAPL2_0_7211 (protein)
# chain: MEEILEKAKKLSVEEAAKYAVETVKSLVESGSLSPEELAELATKLLKVLIEKVKKDGKEESVEIAVETADKIREILKPVDPNLAADVDTEALSEILELEE
# B3: GBRAPL2_0_7216 (protein)
# chain: MEELVEEARKLSIEEAAKLFVEKVKELVESGKATDEELMELVEAGAKVLGEKLKKEKKEEGLDIAMKAADEIREILEKKDPNLAAYAYSEIGAEIMEAAS
# B4: GBRAPL2_0_7220 (protein)
# chain: MEEFVKEMLELSIKEAAEAAVKYIKELVESGKYSLEEIEEAVEKIAEVLGEKLKKEKKEEAEDIAMEAADEIRKILSEKDPNLAAYAYSEIGAEIMEAWS
# B5: GBRAPL2_0_7222 (protein)
# chain: MEELKEEMLKLSIEEASEKAVKTIKEAVESGKYSLEEIAELIEEMAEVIGELLKKEKKEESVDIAIEAADKIREILEKVDPNLAAYAYSEIGAEIMEAEE
# B6: GBRAPL2_0_7209 (protein)
# chain: YKERIEEAKKLSPEEAFKALKKLVKELAEDDSVSLEELEEILEAILELAYEIYKKEKTEEAEKAFDEIVDLATEAAAKRDPRLAAYIATFGGSLIMEAEL
# B7: GBRAPL2_0_7195 (protein)
# chain: VEEEIERISELPIEEAAEEGVRLVERVVADPSFTDEEKVEVALRVVDILAKKVKEEKTEEAEDIYVEALDEIRKLLLSVGPELANYVYAEGGSELMEIES
# B8: GBRAPL2_0_7213 (protein)
# chain: MEEFLKELKSLSIEEAAEKFVKKIEEMAKSGKYSLEEIEEIVEEMAKVLGEKVKKEKKEESLDIAAEAADKVREILEKIDPNLAAYAYSEIGAEIMEAAE
# B9: GBRAPL2_0_7197 (protein)
# chain: YLKEIEEMKKLSPEEAFEKAKELVKKLAEDKTISPEELEKILEAILELAAEIVKKTKEEKMEEKFDELADLAVKAAAKKDPNLAAYIASYAGSLRYEVES
# B10: GBRAPL2_0_7192 (protein)
# chain: YEERLEEISKLPIEEFAKEAVRIVEEAAKDPSLSLEELEEIALRAIRLLYEKVKEEKTEEAEDIYVEAADRIREILKKIDPNLAAYVATEAGALLYEWES
# B11: GBRAPL2_0_7206 (protein)
# chain: YEAEIEAAKKLTPEEAFKKLKELVKKLAKDTSLSKEELEKILEAIIDLAYEIYKKEKTEEAEEAFDEIVDLAVEAAAKRDPNLAAYIATYGGSKIMEAES
# B12: GBRAPL2_0_7219 (protein)
# chain: MEEKVEEMKKLSIKEAAEAAVKLIKEMVESGKYSLEEIAEAVEKLAEVLGEKLKKEKKEEAEDIALEAARKIREILAKRDPNLAAYAYSEIGAEIMEASS
# B13: GBRAPL2_0_7217 (protein)
# chain: MEELIEKAKELSVEEAAELFVEEVKRLVESGKATDEELMELVEKAAEVLEEKMKESKDEEDEDIALEAADRIREILAEKDPRLAAYAYSEIGAGIMEASS
# B14: GBRAPL2_0_7203 (protein)
# chain: YLEEIEKAKSLSPEELFKKLKELVKKLAEDKSISPEEKEEILEAIIKLAGEKVKETKTEETEKQFDEIVELAVEVAEKIDPNLAAYIRTLAGSLLYENES
# B15: GBRAPL2_0_7201 (protein)
# chain: YLEEIEKAKKLSPEEAFKKLKELVKKLAEDDSISLEELEEILEKILKLAAEKVKKTKKEEDLEKFEEIVDLATEAAAKRDPLLAAYIDTYGGSLLIEVEE
# B16: GBRAPL2_0_7196 (protein)
# chain: YLERIEKMKKLSPEEAYKEAKKLVEELAKDESISPEELEKILEAILEMMAEFVKKTKKEEMEKKFDEIADLAVEAAAKKDPNLAAYIASYAGSLRVEVES
# B17: GBRAPL2_0_7210 (protein)
# chain: MEKILEEAKKLSVEEAAEYAVETVEELVKSGSLSPEELAELAKELLKVLIEKVKENGKEEDVEIADETIDRVREILRPVDPRLAAYVATEGYSELLELEE
# B18: GBRAPL2_0_7193 (protein)
# chain: IEERIEKMKELSIEEAVKEGIEIVEEVMKDPSFTDEEKVEIAERVVDIVAEKAKEEKTEEALDLAVEFARKVREILEKISPEDAAYVETRMGAELMEIES
# B19: GBRAPL2_0_7199 (protein)
# chain: YLEEIEKAKELSPEEAFEKLEKLVKELAEDDSISLEELEEILEAIIELAAEKVKETKREEDLEKFDRIVDLAAEAAAKRDPNLAAYIRTYGGSLLIEVEE
# B20: GBRAPL2_0_7208 (protein)
# chain: YKERIEEAKKLSPEEAYKALKELVKEIAEDKSISAEEREEILEEIIELAYEIYKKEKTEEAEKAFDEIVDLAVKAAAKVDPNLAAYIASFGGSLIMEAES
# B21: GBRAPL2_0_7204 (protein)
# chain: YLEKIEKAKSLSPKELFEALKKLVKELAKDKSVSPEEKEEILEAIIKLAAERVKETKTEEDEKAFEEIVKEAVKVAEKIDPNLAAYVRTYAGSLLYEIES
# B22: GBRAPL2_0_7198 (protein)
# chain: YLERIEKAKELSPEETFKALKEIVKELAEDDSISLEELEEILEKIVELAAEKVKETKKEEDLEKFDEIVDLATEAAAKRDPNLAAYIDTYGGSLLIEVEE
# B23: GBRAPL2_0_7200 (protein)
# chain: YLEEIEKAKELSPEEAFKKLKELVKELAEDDSISLEELEEILEKIIELAAEKVKETKSEEDLKKFDEIVDLATEAAAKRDPLLAAYIDTYGGSLLIEVEE
# B24: GBRAPL2_0_7221 (protein)
# chain: MEKLVEEMKKLSVEEAAERFVKEIKEAVESGKYSLDEIAELIEAMAKVLGELLKKNKKEEDFDIAMKAADEVRKILEKVDPNLAAYAYSEIGAEIMEAEE
# B25: GBRAPL2_0_7214 (protein)
# chain: MEEFLEELKKLSIEEAAKKAVEKVREMAESGKYSLEEIEEFVEKMAEVLGEKIKKEKKEESLDIAAEAADEIRKILEKVDPRLAAYADSEIGAEIMEAEE
# B26: GBRAPL2_0_7205 (protein)
# chain: YEEEIEKAKELSPEELFKALKELVKKLKEDDSISLEELEEILLRILELAAEKVKEVKTEEAEEAFDELVELAVEAMKKRDPNMANYIETYGGSLLYEIES
# B27: GBRAPL2_0_7215 (protein)
# chain: MEELVEEAKKLSVEEAAELFVKRVEELVESGKATREELEALVEAAAKVLGEKIKKNKNEEDLDIAAEAADRIREILAKVDPELAAYADSEIGAEIMEAFS
# B28: GBRAPL2_0_7194 (protein)
# chain: IEERIEELKKLSIEEAVKEGIRLVKEVKEDESFSKEEIVEIAERVAKIVAEKAKEEKTEEALDLAWKFADEVREILKEIDPNDAAYVESEIGSELMEIES
# B29: GBRAPL2_0_7191 (protein)
# chain: YEEELKKISELPIEEFAKRGVELVERAAKDPSLTLEELEELAERVIELLIEKVKEEKTEEAEEIYVEAADRIREILLKIDPNLAADVATEAGAGLYEIES
# B30: GBRAPL2_0_7202 (protein)
# chain: YLEEIEKAKELSPEELFKKLKELVEKLAEDDSISPEEKEEILLKIVELAAEKVKETKTEEDEKKFEEIVELAVKVAEKIDPNLAAYIRTHAGSLLYENES
# B31: GBRAPL2_0_7207 (protein)
# chain: YEKEIEKAKTLTPEEAFKALKKLVKKLAKDKSVSKEELEALLEAILDLAYEIMAKEKTEEAEKAFDEIAEEATKAAAKRDPNLAAYIASYAGSLLMEYES
# B32: GBRAPL2_0_7212 (protein)
# chain: MEEILEEISKLSIEEAAEKAIKLVKELVESKSLSTEELFELAKKLLEIIVEKVKEENKEESLEIARETADEIYEILKKVDPKEAAYVYTEIMEKILELEE
# Molecular target: GABARAPL2, P60520
# Assay: median log2 fold change of GCK-ALFA target abundance (FLAG IP / Myc IP barcode read proportion) (log2 ratio); each designed protein is fused to an ALFA-tag nanobody in HEK293 cells to bring the named protein to FLAG-tagged glucokinase (GCK); Myc marks an untargeted standard; higher = target protein stabilised (more abundant)
# Conditions: target protein: 3xFLAG-MCP-GCK-ALFA reporter; HEK293 landing pad (RPLP)
# Summary of the method: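 An ALFA-nanobody-fused binder library was recombined into HEK293 landing-pad cells and induced with 2 μg mL^−1 doxycycline. Cells were transfected with a plasmid expressing a FLAG-tagged target and a Myc-tagged standard. After 48 h, lysates underwent anti-FLAG and anti-Myc immunoprecipitation, and circular RNA barcodes were reverse transcribed, amplified and sequenced. Target abundance is the per-binder median log2 ratio of FLAG to Myc barcode read proportions. Barcodes needed ≥10^−7 proportion in both replicates, binders ≥3 barcodes per replicate, and a 10^−6 pseudocount was added; the two replicates were pooled.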
# Chain of GABARAPL2, P60520 (P60520 whole entry, the tested form may be a part): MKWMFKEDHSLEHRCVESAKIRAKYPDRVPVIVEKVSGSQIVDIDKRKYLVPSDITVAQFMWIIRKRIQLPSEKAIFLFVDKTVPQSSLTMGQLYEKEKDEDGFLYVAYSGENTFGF
row,Binder,median log2 fold change
1,B1,0.21
2,B2,0.109
3,B3,0.169
4,B4,-0.0156
5,B5,0.133
6,B6,-0.227
7,B7,0.163
8,B8,-0.118
9,B9,0.245
10,B10,-0.305
11,B11,0.12
12,B12,0.00483
13,B13,-0.0345
14,B14,0.0798
15,B15,0.0418
16,B16,0.192

row,Binder,median log2 fold change
1,B17,-0.00179
2,B18,0.33
3,B19,0.196
4,B20,0.152
5,B21,0.0789
6,B22,0.104
7,B23,0.104
8,B24,0.0252
9,B25,0.0795
10,B26,0.126
11,B27,0.0633
12,B28,0.238
13,B29,0.23
14,B30,0.0999
15,B31,-0.0647
16,B32,0.328

# Source: the supplement of paper PMC12632987
